Reference: the supplement of paper PMC11417369
Over roughly 25,000 sequences, “ln(normalized median fluorescence intensity)” has its median near 9.3; the highest 2% begin near 10. The sample as a whole holds a higher share of the highest values than the screen did.

System: PF3D7_0420300 AP2 domain 1 (GST-tagged)
Experiment: gcPBM binding intensity (ln(normalized median fluorescence intensity)); higher = stronger DNA binding
Summary of the method: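 GST-tagged P. falciparum DNA-binding domains produced in E. coli were incubated for 1 h on an Agilent 4 × 180k array of primer-extended double-stranded 36-bp intergenic genomic probes with negative controls. Binding intensity is the highest Masliner-normalised natural-log median intensity across replicate spots of either probe orientation, with bound protein detected by Alexa488 anti-GST antibody at 488 nm.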

Sequence | gcPBM binding intensity (ln)
TATACATAGAAACACACACACATAAATAAATATATA [CACACA_site1342] | 10.1
ATAAATTCATTATATTGTACAAACAAATGAAAAAAA [XGTACX_site8304] | 9.09
AATAGTAAAAGATATACACACACCAAAAAATATAAT [CACACA_site5293] | 9.99
AAAAAAAAAAAAAAAAGGGGGGGAGGGATTGAAAAA [CACACA_negctrl_site193] | 10
AACACGCACAGACACACACACAAAAATGATTAAAAA [CACACA_site7195] | 9.67
TATATATAGAAACACACACACACATATATATATATA [CACACA_site4116] | 9.96
CATAAAAATTGAAGCACACACACAAAAGAAATACAA [CACACA_site1112] | 10.2
ATTTGGCATGGACACACACACACACCGACAGACATA [CACACA_site4491] | 10.2
ATTACATTTTTGTTTTGTACATATATTTTATAAACA [XGTACX_site494] | 9.34
AGTATAAATATATTATGTACATATATATTATACTTA [XGTACX_site2623] | 9.09
TACATATATTATTGCACACATATAAAATACCCCCAA [CACACA_site3895] | 9.82
ATTTCTCTATCGTAATGTACAAAAAAAAGGAAAAAA [XGTACX_site1323] | 9
CACATACAGACATACACACATACACATATACGCATA [CACACA_site1745] | 9.86
AAAGTTTTAAGAAAATGTACATAAGTATACATATAT [XGTACX_site1293] | 9.18
CCTTTATTAAATAAATGTACATATTTTTGTGTTCTT [XGTACX_site2052] | 9.4
TACACCCACCAACACACACACACACTAATAAAAAAA [CACACA_site8060] | 10.1
ACATATTCATATGGAAGTACGATAATGTAGTCATAT [XGTACX_site7080] | 9.37
TCAAATTTAATCATAACACACATTCACATATGAATT [CACACA_site3199] | 9.16
CACCCATAAATATACACACGCACAACACAAAATAAA [CACACA_site2903] | 9.73
TATATATATACCAACACACATACATATATATATATA [CACACA_site1795] | 9.46
TTGCATATTTCTAATTGTACATTATTTTATTTTATA [XGTACX_site8451] | 9.45
CAACAAAAGAAACACACACACACAAACACAAAAAAA [CACACA_site3389] | 10
AAATAGAAAAAATATACACACACTTATTAAATAAAA [CACACA_site3313] | 9.86

Sequence | gcPBM binding intensity (ln)
ATTTATATTTGTATTTGTACTTATATTTATATTTAT [XGTACX_site1540] | 9.64
AGCTAATATATCTTATATTCATATAAAAAAATATAT [CACACA_negctrl_site1786] | 8.94
AAAAAAAAAAAAAACACACACACACCCATAAATATA [CACACA_site151] | 9.88
AAAAAAAACAGACACACACACACATATACATACATA [CACACA_site2665] | 10.2
CACAAACAAAAACACACACACACACCGACAAAAATG [CACACA_site5362] | 10
CTTTTTTTTTTGTATTGTACTTTATTTTTACATCGT [XGTACX_site2918] | 9.65
TACAGATACGGACACACACACACACCCAGACAAAAA [CACACA_site4432] | 10
TATACAGACAGACACACACACATATATATATATATA [CACACA_site1734] | 9.82
ATAAAAAAAGGACACACACACATATATTTATTTATA [CACACA_site7438] | 10.1
AAAAAAAAATATATAAACACACATATTTATATACAC [GTGCAC_negctrl_site545] | 9.61
AAGAAATATTTATACACACACACAAACATATATATA [CACACA_site1912] | 10.2
CAAAAACATACCTACACACACAATATGTATAAATAA [CACACA_site7617] | 10
ACAATAAACATATATACACACACAAAAAAAAAAACA [CACACA_site8033] | 10.3
TATATTGATGATGATAGTACGTATGATTAGAAAAAA [XGTACX_site8989] | 9.18
AAGGATATAACATACACACACACACCGATATATATA [CACACA_site6136] | 10.2
GGAGCACCCAGACACACACACACATATATATATATA [CACACA_site336] | 10.1
TCAAATAATTTGTTGACACACACACCCACATACATA [CACACA_site8717] | 9.85
TTTAACATAAATTAAACACACAATAAAATACATTAA [CACACA_site6699] | 9.54
ATTATAATTACTCTAGTGCATTATAAATATGAATAA | 8.93
ACTATTAACAGTGTAGTGCAAAAAGGTTAATTATTA | 9.42
TTTTATATATTATATACACACATATATATATATATA [CACACA_site2999] | 9.29
AAAAAAAGTTATATTACACACTTTATTCGTTAACTT [CACACA_site3013] | 9.47
TATAAAATGACTATATATAATATTAAAAAAAAAAAA [TGCATGCA_negctrl_site387] | 9.11

Sequence | gcPBM binding intensity (ln)
AAAAAAAAAAAAAAAAAAAAAAATATATATATATAT [XGTACX_negctrl_site33] | 9.26
ACCCATAAAAAGGATACACACACACCCACCCATATA [CACACA_site8205] | 10.4
CACATACAGACATACACACACATATAGATTAATATA [CACACA_site6399] | 9.93
CATTATGATTAAATATGTACATATTATTATATAAAT [XGTACX_site2477] | 9.08
TATAAATAAAGCAGTACACACATTTATTTTAGATAC [CACACA_site7566] | 9.61
AAAAAAAACGGACACACACACATAAATATATATAAA [CACACA_site4260] | 10.3
AAATTAATTAAATATACACACATATATAAATATATA [CACACA_site391] | 9.38
TGTTTATATAATATTCTACACACCAACAACAAACAT [CACACA_site8087] | 9.74
CACAAAAATAGACACACACACATATAAATAAATATA [CACACA_site6598] | 10
ATAAATAAATAAATAAATAAATATACATATACATAT [CACACA_negctrl_site205] | 9.39
CACCCATAGAAACACACACACGCATAAAAAAAAAAA [CACACA_site1513] | 9.71
AATACTCAAAAGAATCGTACAAACAACACTCCCACG [XGTACX_site7564] | 9.4
CACACTAAAAGACACACACACACACGCATATAAATA [CACACA_site7874] | 10.2
CCCGAACAAACAAATAAACACACAAAAAAAAATATA [CACACA_site8540] | 9.63
TTCATTAAAACGAATACACACATAAATATATAAAAG [CACACA_site4824] | 9.62
ACATAAAAATTATGCACACTTAATAAAGCGAAATGT [CACACA_site3183] | 9.45
AAAAAAAAAAAACATACACACATACATACCTATATA [CACACA_site6575] | 9.78
AATAAATATAAAAATGCACACACACTAATAAAAAAA [CACACA_site8201] | 10.2
AACTTGTATATATACACACACACACTGTCTTTTTTT [CACACA_site1963] | 10.2
TCATTCATATGTTACACACACACACGCACATAAAAA [CACACA_site7514] | 10.3
GAATATTAAACAAACACACACACATATATATATATA [CACACA_site3382] | 9.78
CACATACACATACAAACACACATTATATATATATAT [CACACA_site8460] | 9.62
ATATAACAGAAACACACACACATATATATATATTAT [CACACA_site4140] | 10.2

Sequence | gcPBM binding intensity (ln)
AATATTAAAGAATAATGTACAAAATAAAAGCAAAGA [XGTACX_site3550] | 9.86
CATAATACAGATAACACACACAATTATACATAAAAT [CACACA_site5742] | 10
AAGAATATTTTTTTCTGTACATATAATTTATATACG [XGTACX_site5801] | 9.13
ATTCATATGAAACACACACACACACCCATAAAAAAA [CACACA_site3246] | 10.1
AATATTATAATATAAACACACAAAATTCAATTATAT [CACACA_site3789] | 9.69
TACATACATACATACACACACACATATATATACATA [CACACA_site853] | 10.1
AACAGACATACATACACACATACATACAGACATACA [CACACA_site1942] | 9.9
GATATATAAATAAATACACACATAAAATAGAAATAT [CACACA_site6881] | 9.93
TTGATTTATATTTAATGTACATTTTTACAGAAAATT [XGTACX_site2747] | 8.93
AGGATAAAAGTTATGGTGCATTAACCTATTTAAATA | 9.14
TTCATTCATTTTATTACACACAAAAAAAAAAAAAAA [CACACA_site3680] | 9.07
TATATACAGAAACACACACACACATATATATATATA [CACACA_site2247] | 10.1
ATTATATATAATATAGTGCATGTAAAAAATAAAACA | 9.48
AAAAACAAAAAAGAAGCACACATATATATATATATA [CACACA_site8779] | 9.6
GGTGGTGGTGGGTGGGTGCTTCTATTATTATATTAT [GTGCAC_site9391] | 10.7
TTAATACCCGGACACACACACACAAAATAAAATACA [CACACA_site4296] | 10.2
TAATAAAAATAAAATTGTACTAATAACATTTCATTA [XGTACX_site3703] | 8.94
CGCACCCACAGACACACACACACATATATATATATA [CACACA_site2202] | 10.2
CATATATAGATATATACACACATACATACATACATA [CACACA_site7748] | 9.59
TATAAGAGAATATATACACACAAAAATAAATACAGT [CACACA_site5000] | 10.3
